“And” between values parts separate entries of the source, which are not always exact repeats. Equal values may be shown once. About 2,000 (36%) of roughly 5,500 compounds were called active. Roughly 18% stayed inconclusive and do not appear here. Rule as the data show it: active = normalized growth mostly below about 0.91 (no sharp cut-off); inconclusive = no clear call, values can overlap the other calls; inactive = mostly above about 0.92. Some of the results follow.
Test: chemical genetic growth profiling, strain panel (AID 1159580);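 also: tested at 20 µM; growth read once vehicle control cultures reached saturation at 30 °C; 1 = growth at the plate median or of vehicle wells; lower values mean less growth of the strain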
Conditions: S. cerevisiae deletion strains, growth OD

Measured: normalized growth

COc1nc(NC(C)C)nc(NC(C)C)n1
inactive: locus YAL013W, strain DEP1, stronger effect = lower value 1.01 | locus YAL021C, strain ccr4, stronger effect = lower value 0.991 | locus YAL026C, strain drs2, stronger effect = lower value 1.04 | locus YAL030W, strain snc1, stronger effect = lower value 1.02 | locus YBL061C, strain skt5, stronger effect = lower value 1.03 | locus YBR009C, strain hhf1, stronger effect = lower value 1.06 | locus YBR021W, strain FUR4, stronger effect = lower value 1.04 | locus YBR023C, strain chs3, stronger effect = lower value 1.03 | locus YBR171W, strain sec66, stronger effect = lower value 1.02 | locus YBR229C, strain ROT2, stronger effect = lower value 0.999 | locus YBR231C, strain swc5, stronger effect = lower value 1.02 | locus YBR279W, strain paf1, stronger effect = lower value 1.01 | locus YCL011C, strain gbp2, stronger effect = lower value 1.02 | locus YCL016C, strain dcc1, stronger effect = lower value 1.01 | locus YCL029C, strain bik1, stronger effect = lower value 1.02 | locus YCL069W, strain vba3, stronger effect = lower value 1.01 | locus YCR088W, strain abp1, stronger effect = lower value 1.02 | locus YDL005C, strain med2, stronger effect = lower value 1.02 | locus YDL035C, strain GPR1, stronger effect = lower value 1.02 | locus YDL040C, strain nat1, stronger effect = lower value 1 | locus YDL074C, strain BRE1, stronger effect = lower value 1.05 | locus YDL101C, strain DUN1, stronger effect = lower value 1.02 | locus YDL134C, strain PPH21, stronger effect = lower value 1 | locus YDL185W, strain tfp1, stronger effect = lower value 1.03 | locus YDL192W, strain arf1, stronger effect = lower value 1.03 | locus YDR001C, strain nth1, stronger effect = lower value 1.02 | locus YDR069C, strain doa4, stronger effect = lower value 1.02 | locus YDR101C, strain arx1, stronger effect = lower value 1.01 | locus YDR137W, strain rgp1, stronger effect = lower value 1.02 | locus YDR150W, strain NUM1, stronger effect = lower value 1.01 | locus YDR159W, strain sac3, stronger effect = lower value 1.07 | locus YDR162C, strain NBP2, stronger effect = lower value 1.01 | locus YDR195W, strain ref2 0.995 | locus YDR297W, strain sur2, stronger effect = lower value 1.03 | locus YDR318W, strain mcm21, stronger effect = lower value 1.02 | locus YDR334W, strain swr1, stronger effect = lower value 1.01 | locus YDR335W, strain msn5, stronger effect = lower value 1.01 | locus YDR388W, stronger effect = lower value 1.03 | locus YDR392W, strain spt3, stronger effect = lower value 1.01 | locus YDR502C, strain sam2, stronger effect = lower value 1.02 | locus YEL003W, strain gim4, stronger effect = lower value 1.02 | locus YEL037C, strain rad23, stronger effect = lower value 1.02 | locus YEL061C, strain CIN8 (second series), stronger effect = lower value 1.03 | locus YEL061C, strain CIN8, stronger effect = lower value 1 | locus YER015W, strain faa2, stronger effect = lower value 1.02 | locus YER016W, strain bim1, stronger effect = lower value 1.01 | locus YER110C, stronger effect = lower value 1.02 | locus YER111C, strain swi4, stronger effect = lower value 1.02 | locus YER155C, strain BEM2 (second series), stronger effect = lower value 1.03 | locus YER155C, strain BEM2, stronger effect = lower value 1.01 | locus YER167W, strain BCK2, stronger effect = lower value 1.01 | locus YFR010W, strain ubp6, stronger effect = lower value 1.03 | locus YGL078C, strain dbp3, stronger effect = lower value 1.01 | locus YGL086W, strain mad1, stronger effect = lower value 1.01 | locus YGL167C, strain pmr1, stronger effect = lower value 1.02 | locus YGL173C, strain kem1, stronger effect = lower value 1.04 | locus YGL227W, strain vid30, stronger effect = lower value 1.04 | locus YGL240W, strain doc1, stronger effect = lower value 1.02 | locus YGL248W, strain PDE1, stronger effect = lower value 1.01 | locus YGL253W, strain hxk2, stronger effect = lower value 1.03 | locus YGR078C, strain PAC10, stronger effect = lower value 1.02 | locus YGR135W, strain pre9, stronger effect = lower value 1.02 | locus YGR229C, strain SMI1, stronger effect = lower value 1.02 | locus YGR252W, strain gcn5, stronger effect = lower value 1.05 | locus YHR013C, strain ard1, stronger effect = lower value 1.03 | locus YHR027C, strain rpn1, stronger effect = lower value 1.03 | locus YHR030C, strain SLT2, stronger effect = lower value 1.01 and 1.07 | locus YHR079C, strain IRE1 (second series), stronger effect = lower value 1.02 | locus YHR079C, strain IRE1, stronger effect = lower value 1.03 | locus YHR094C, strain hxt1, stronger effect = lower value 1.01 | locus YHR129C, strain ARP1, stronger effect = lower value 1.01 | locus YHR142W, strain chs7, stronger effect = lower value 1.04 | locus YHR200W, strain rpn10, stronger effect = lower value 1.01 | locus YIL066C, strain RNR3, stronger effect = lower value 1.02 | locus YIL073C, strain SPO22, stronger effect = lower value 1.08 | locus YIL125W, strain kgd1, stronger effect = lower value 1.01 | locus YIR030C, strain dcg1, stronger effect = lower value 1.01 | locus YJL092W, strain hpr5, stronger effect = lower value 1.02 | locus YJL095W, strain BCK1 (second series), stronger effect = lower value 1.04 | locus YJL095W, strain BCK1, stronger effect = lower value 1.01 and 1.06 | locus YJL115W, strain asf1, stronger effect = lower value 1.02 | locus YJL129C, strain trk1, stronger effect = lower value 1.02 | locus YJL134W, strain LCB3, stronger effect = lower value 1.01 | locus YJL154C, strain vps35, stronger effect = lower value 1.01 | locus YJL164C, strain tpk1, stronger effect = lower value 1.01 | locus YJL166W, strain qcr8, stronger effect = lower value 1.03 | locus YJL168C, strain set2, stronger effect = lower value 1.02 | locus YJL187C, strain SWE1 (second series), stronger effect = lower value 1.01 | locus YJL187C, strain SWE1, stronger effect = lower value 1 | locus YJR043C, strain POL32, stronger effect = lower value 1.03 | locus YJR066W, strain TOR1, stronger effect = lower value 1
